A short description of test [1]: AP1 Signaling Pathway (AID 357; active = well fitted curve in either direction with a large enough effect, not every such curve was filed as active; also: % is scaled to controls: 0 for no effect and ±100 for the full control effect). The gist of the method:
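AP-1-bla ME-180 cells with beta-lactamase reporter under AP-1 response element, stimulated with EC50 EGF; compounds titrated, 5 hours at 37 degrees Celsius. CCF4 read at 460/530 nm ratio; positive and negative modulators judged by AC50.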

The nature of test [2]: Stat Signaling Pathway (AID 446; active = well fitted curve in either direction with a large enough effect, not every such curve was filed as active;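 also: ME-180 cervical cancer cells given 40 pM IL-6 alongside compound; SIE-controlled beta-lactamase reporter measured as 460/530 nm FRET emission ratio; % is scaled to controls: 0 for no effect and ±100 for the full control effect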). The gist of the method:
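IL-6/STAT signaling read in ME-180 cells via an SIE beta-lactamase reporter. Stimulus was 40 pM IL-6 (its AC50) for 5 hrs, so both activation and inhibition register.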

In test [3] the target is Glucocorticoid receptor (Homo sapiens) (UniProt P04150). Nature of the test: GR-EFC Redistribution (AID 451; calls by dose curve; also: potency is read from the fitted curve at half-maximal effect). To be noted: CHO-K1 GR-EFC translocation, beta-gal luminescence, 2 h. The essentials:
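CHO-K1 cells stably expressing nuclear-localized β-gal enzyme acceptor and GR fused C-terminally to the enzyme donor fragment; ligand-driven nuclear translocation restores β-gal by complementation. Compounds titrated up to 46 uM final, 2 h at 37 °C; luminescence read.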

Test [4] deals with Mitogen-activated protein kinase 10 (Mus musculus) (UniProt Q61831). Nature of the test: JNK3 AlphaScreen Assay (AID 530; active = well fitted curve in either direction with a large enough effect, not every such curve was filed as active;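 also: kinase came from lysate of stimulated human HepG2 cells; signal reports phosphorylation of biotinylated GST-cJun 1-79 at Ser73 with 10 µM ATP; % is scaled to controls: 0 for no effect and ±100 for the full control effect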). The gist of the method:
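Inhibitors reduce antibody binding to phosphorylated biotin-cJun, lowering AlphaScreen luminescence. Lysates from HepG2 cells pre-activated by IL-1beta plus TNF-alpha supplied JNK3; compounds were titrated.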

Test [5] addresses 3',5'-cyclic-AMP phosphodiesterase 4B (Homo sapiens) (UniProt Q07343). Nature of the test: qHTS Assay for Inhibitors of PDE-IV (AID 607; active = well fitted activation curve with a large enough effect in the main read-out, with a control signal flat, not every such curve was filed as active; also: % of control where 0% means no effect). The gist of the method: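 Live HEK293 cells with a modified cyclic nucleotide-gated (CNG) channel report intracellular cAMP via membrane-potential dye fluorescence (ex 535/em 590 nm). Endogenous PDE-IV was targeted. Compounds were tested at up to 22.9 uM final; RO 20-1724 100 uM served as control.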

Test [6] addresses Cytochrome P450 3A4 (Homo sapiens) (UniProt P08684). Nature of the test: qHTS Assay for Activators of Cytochrome P450 3A4 (AID 885). Also: nearly all actives have a fitted effect of over 65% in size. The essentials:
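Quantitative HTS format: compounds preincubated with 20nM human CYP3A4 and Luciferin-PPXE substrate at KM, reaction started by NADPH regeneration, stopped after 60 min, luciferase luminescence read 20 min later.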

Test [7] can be described thus: Counterscreen qHTS for small molecule stabilizers of the endoplasmic reticulum resident proteome: GLuc-NoTag assay (AID 1508627).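 Also: SH-SY5Y cells given compound then 100 nM thapsigargin to empty ER calcium; 0% = thapsigargin alone and -100% = DMSO vehicle control.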 The gist of the method:
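SH-SY5Y cells stably expressing constitutively secreted GLuc (no SERCaMP tag) were pre-incubated 5 h, treated with compound for 19 h, then 100 nM thapsigargin for 4 h at 37C; medium GLuc read by coelenterazine luminescence.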

Test [8] is described as follows: Confirmatory qHTS for small molecule stabilizers of the endoplasmic reticulum resident proteome: Secreted ER Calcium Modulated Protein (SERCaMP) assay (AID 1508628). Also: nearly all actives have a fitted effect of over 40% in size. Also: potency is read from the fitted curve at half-maximal effect. The gist of the method:
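SH-SY5Y cells stably expressing GLuc-SERCaMP, treated 16 h with compound (primary 1.53, 7.67, 38.3 uM; confirmation 11 concentrations, up to 76.6 uM), then 100 nM thapsigargin for 4 h. Secreted Gaussia luciferase in medium read by coelenterazine luminescence.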

Test [9] addresses Cytochrome P450 1A2 (Homo sapiens) (UniProt P05177). Nature of the test: p450-cyp1a2 (AID 410; calls by dose curve; also: potency is read from the fitted curve at half-maximal effect). The gist of the method: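 20nM CYP1A2 with 100uM Luciferin-ME (at Km) in 100mM KPO4; compound preincubated 10 min, NADPH regeneration added, 60 min at room temperature. Luciferin quantified by luminescence after detection reagent; normalized to 57 uM furafylline.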
A short description of test [10]: NFAT Signaling Pathway (AID 444; active = well fitted curve in either direction with a large enough effect, not every such curve was filed as active;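 also: carbachol stimulus at about its EC50 of 1 µM final; % is scaled to controls: 0 for no effect and ±100 for the full control effect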). To be noted: Jurkat NFAT-bla M1, carbachol, beta-lactamase ratio, 5 h. The gist of the method:
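Jurkat cells carrying an NFAT-driven β-lactamase reporter and co-transfected muscarinic M1 receptor were treated with compound plus carbachol (1 uM final, an EC50 level) for 5 h at 37 °C. CCF4 loading followed for 1 h at RT; 460/530 nm ratio gave %activity.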

Test [11] is described as follows: qHTS Assay for Lipid Storage Modulators (AID 1519; calls by dose curve). The note with it: Drosophila S3 cells, BODIPY lipid droplet/cell ratio, laser cytometry, cells loaded with oleic acid. The essentials: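 Cells seeded at 5,000 per well were treated with compounds over a concentration series and loaded with oleic acid (400 uM, as added). Lipid droplet fluorescence (488 nm excitation, 500-530 nm channel) was read by laser-scanning cytometry and normalized to 20 uM Triacsin C.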

Test [12] is described as follows: Cell Viability qHTS for small molecule stabilizers of the endoplasmic reticulum resident proteome (AID 1508629). The note with it: cell viability counter-screen, 100 nM thapsigargin for final 4 h.
The nature of test [13]: Primary qHTS for small molecule stabilizers of the endoplasmic reticulum resident proteome: Secreted ER Calcium Modulated Protein (SERCaMP) assay (AID 1508630). Also: % is scaled to controls: 0 for no effect and ±100 for the full control effect. The gist of the method: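 GLuc-SERCaMP-expressing SH-SY5Y cells, pretreated 16 h with compound, are challenged with thapsigargin to empty ER calcium stores; after 4 h, coelenterazine is added directly to the medium and luminescence is imaged.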

Test [14] deals with Calcium and integrin-binding protein 1 (Homo sapiens) (UniProt Q99828). Nature of the test: Primary qHTS for Identification of Calcium Integrin Binding Protein 1 (CIB1) Competitor (AID 1508620). The essentials: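 Fluorescence polarization competition: CIB1-GST (1 uM final) preincubated with compound 15 min at room temperature, then FITC-labeled alphaIIb peptide (100 nM final) added for another 15 min. Polarization read at Ex 480/Em 540.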

In test [15] the target is Glucocorticoid receptor (Homo sapiens) (UniProt P04150). Nature of the test: GR-GFP Redistribution (AID 450;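 active = compounds whose dose series gives a full or clear partial fitted curve of increased nuclear translocation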; also: potency is read from the fitted curve at half-maximal effect). To be noted: U2OS GR-GFP nuclear translocation, laser cytometry, 2 h.
Test [16] deals with Guanine nucleotide-binding protein G(i) subunit alpha-1 (Homo sapiens) (UniProt P63096). Nature of the test: qHTS Assay for Inhibitors of RGS12 GoLoco Motif Activity (Green Fluorophore) (AID 879).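 Also: 0% = labeled peptide with Gαi1 and full inhibition = labeled peptide alone without protein; negative values mean loss of peptide binding seen as reduced polarization.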 The essentials:
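Fluorescence polarization assay: 50 nM Gαi1 with 10 nM FITC-labeled RGS12 GoLoco peptide in 10 mM Tris pH 7.5, 150 mM NaCl, 0.1 mM GDP, 0.05% NP40, 10 min at room temperature with compound.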

Test [17] can be described thus: qHTS Assay for Identification of Small Molecule Antagonists for NFkB Signaling Pathway (AID 895; active = well fitted inhibition curve with a large enough effect in the signal ratio, with a control signal flat, not every such curve was filed as active; the % refers to the signal ratio; also: potency is read from the fitted curve at half-maximal effect). The gist of the method: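 NFkB-bla ME-180 cervical carcinoma cells with beta-lactamase reporter under NFkB response element; compounds added, then TNF alpha at 10 pM final (EC50), 5 h at 37 C. LiveBLAzer substrate 2 h, room temperature; emission 460/530 nm at 405 nm excitation.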

A short description of test [18]: qHTS Assay for Identification of Small Molecule Agonists for Thrombopoietin (TPO) Signaling Pathway (AID 917). Also: % is scaled to controls: 0 for no effect and ±100 for the full control effect. The essentials: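 Murine Ba/F3 cells expressing human TPO receptor and GPIIb-promoter luciferase, IL-3-starved overnight, given compound plus TPO at 26 pM (EC50). After 24 h at 37 C, 5% CO2, luminescence read.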
Test [19] concerns the target Muscarinic acetylcholine receptor M1 (Rattus norvegicus) (UniProt P08482). Nature of the test: qHTS Assay for Antagonists of Acetylcholine Muscarinic M1 Receptor: Kinetic Measurement of Intracellular Calcium Response (AID 943). Also: nearly all actives have a fitted effect of over 75% in size. The gist of the method: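 CHO cells expressing rat M1 receptor, Fluo-4 loaded, preincubated 10 min with compound, then stimulated with EC80 carbachol (100 nM final). Kinetic calcium fluorescence over 4 min; response taken as peak over basal signal.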

The target of test [20] is Pyruvate kinase (Leishmania mexicana) (UniProt Q27686). Nature of the test: qHTS Validation Assay for Inhibitors of Leishmania Mexicana Pyruvate Kinase (AID 945).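 Also: 0% = DMSO only neutral control wells.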 The gist of the method: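 Read-out: luminescence from PKLight stop/detection reagent, data normalized to DMSO. Reaction: 0.2 nM E451W LmPYK, 0.5 mM PEP, 0.1 mM ADP, pH 7.2, 1 h room temperature.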
Test [21] deals with Pyruvate kinase PKM (Homo sapiens) (UniProt P14618). Nature of the test: qHTS Assay for Activators of Human Muscle Pyruvate Kinase (AID 954; active = well fitted curve in the direction sought with a large enough effect, not every such curve was filed as active;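 also: 0% = uninhibited enzyme and -100% = no enzyme or full thiadiazolimine inhibition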). The gist of the method:
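Enzyme was run at intermediate activity so both inhibitors and activators could be detected. ATP formed from ADP and PEP by 0.1 nM human PKM2 during a 1 h room-temperature incubation was quantified by coupled luciferase luminescence.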

For test [22], the target named is Alpha-galactosidase A (Homo sapiens) (UniProt P06280). Nature of the test: Counterscreen for Glucocerebrosidase Inhibitors: qHTS Assay for Human alpha-Galactosidase at pH 4.5 (AID 992). Also: 0% is about no effect. The gist of the method:
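Read-out is 4-methylumbelliferone fluorescence (365 nm excitation, 440 nm emission) after a pH 10 NaOH/glycine stop. Reactions held 2 nM enzyme and 80 uM substrate at pH 4.5 for 20 min at room temperature.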

In test [23] the target is alpha-glucosidase (Oryza sativa, rice) (UniProt Q653V4). Nature of the test: Counterscreen for Glucocerebrosidase Inhibitors: qHTS Assay for Rice alpha-Glucosidase at pH 5.0 (AID 997).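 Also: 0% = full activity with enzyme and -100% = basal without enzyme.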 The essentials:
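Rice alpha-glucosidase (4 nM final) with 400 uM 4-methylumbelliferyl-alpha-D-glucopyranoside in citrate buffer pH 5.0, 20 min at room temperature, stopped at pH 10; fluorescence 365/440 nm, compounds 0.7 nM–77 uM, AC50 from Hill fits.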

Test [24] deals with Alpha-galactosidase (Coffea arabica) (UniProt Q42656). Nature of the test: Counterscreen for Glucocerebrosidase Inhibitors: qHTS Assay for Coffee Bean alpha-Galactosidase at pH 5.9 (AID 998).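 Also: plate controls were uninhibited enzyme for no effect and no-enzyme basal signal for full effect.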 The gist of the method:
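Green coffee bean enzyme (2 nM final) was incubated with compounds (0.7 nM–77 uM) and 4-methylumbelliferyl alpha-D-galactopyranoside (80 uM) in citrate buffer pH 5.9, 20 min at room temperature. High-pH stop; fluorescence 365/440 nm; AC50 from Hill fits.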

The target in test [25] is DNA dC->dU-editing enzyme APOBEC-3G (Homo sapiens) (UniProt Q9HC16). Nature of the test: qHTS for inhibitors of Vif-A3G interactions: Validation (AID 588379). Also: 0% is about no effect. The gist of the method: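 HeLa cells stably expressing Vif and A3G-eYFP, 700 cells/well, incubated overnight at 37 deg C, then exposed to compound overnight at 37 deg C. Inhibition of Vif-mediated degradation read as increased yellow fluorescence (Ex 488/Em 500-530) by laser-scanning cytometry.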

The structures appear in SMILES notation. Results filed as inconclusive are left out. Active and inactive are the calls of the source. Unless noted, calls follow the shape of the dose curve; as a rule, active = well fitted curve in the direction sought with a large enough effect; inconclusive = small, poorly fitted or top-dose-only effect, or another doubt; inactive = no such curve, though single readings can be large; an effect the other way counts as inactive or inconclusive.

Chain of Cytochrome P450 3A4 (Homo sapiens) (P08684 whole entry, looked up): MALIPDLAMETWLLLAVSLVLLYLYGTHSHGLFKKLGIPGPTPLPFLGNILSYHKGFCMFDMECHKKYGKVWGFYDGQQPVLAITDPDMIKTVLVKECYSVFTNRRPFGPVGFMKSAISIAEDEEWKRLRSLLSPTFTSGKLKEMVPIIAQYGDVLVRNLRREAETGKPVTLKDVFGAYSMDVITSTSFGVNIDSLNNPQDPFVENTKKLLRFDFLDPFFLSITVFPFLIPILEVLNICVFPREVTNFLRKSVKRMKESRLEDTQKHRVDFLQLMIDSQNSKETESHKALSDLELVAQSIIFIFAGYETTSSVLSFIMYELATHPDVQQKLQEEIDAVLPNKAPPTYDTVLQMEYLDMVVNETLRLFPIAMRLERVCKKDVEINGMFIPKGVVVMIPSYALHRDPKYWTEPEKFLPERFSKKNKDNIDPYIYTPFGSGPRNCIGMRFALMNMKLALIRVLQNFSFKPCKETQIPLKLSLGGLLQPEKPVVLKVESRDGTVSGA
Chain of Glucocorticoid receptor (Homo sapiens) (P04150 whole entry, looked up, the tested form may be a part): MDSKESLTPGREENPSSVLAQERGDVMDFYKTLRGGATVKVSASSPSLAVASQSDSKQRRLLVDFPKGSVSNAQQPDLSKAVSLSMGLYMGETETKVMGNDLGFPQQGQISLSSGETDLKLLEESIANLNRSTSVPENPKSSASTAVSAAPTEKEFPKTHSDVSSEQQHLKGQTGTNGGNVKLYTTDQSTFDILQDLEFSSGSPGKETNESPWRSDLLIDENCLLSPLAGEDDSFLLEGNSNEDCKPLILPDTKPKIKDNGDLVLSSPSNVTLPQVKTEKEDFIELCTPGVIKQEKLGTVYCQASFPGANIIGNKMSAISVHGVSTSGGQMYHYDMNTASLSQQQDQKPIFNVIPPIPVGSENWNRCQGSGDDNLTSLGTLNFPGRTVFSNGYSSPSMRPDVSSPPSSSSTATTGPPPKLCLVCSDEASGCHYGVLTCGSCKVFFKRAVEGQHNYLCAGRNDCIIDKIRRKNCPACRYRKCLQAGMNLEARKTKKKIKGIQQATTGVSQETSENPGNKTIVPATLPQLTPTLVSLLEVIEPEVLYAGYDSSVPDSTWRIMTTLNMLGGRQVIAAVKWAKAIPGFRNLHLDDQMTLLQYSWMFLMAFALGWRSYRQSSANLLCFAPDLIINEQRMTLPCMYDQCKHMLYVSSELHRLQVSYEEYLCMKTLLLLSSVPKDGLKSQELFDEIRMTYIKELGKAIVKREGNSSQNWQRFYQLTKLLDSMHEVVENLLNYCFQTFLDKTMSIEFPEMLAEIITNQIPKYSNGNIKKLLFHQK
Chain of Calcium and integrin-binding protein 1 (Homo sapiens) (Q99828 whole entry, looked up): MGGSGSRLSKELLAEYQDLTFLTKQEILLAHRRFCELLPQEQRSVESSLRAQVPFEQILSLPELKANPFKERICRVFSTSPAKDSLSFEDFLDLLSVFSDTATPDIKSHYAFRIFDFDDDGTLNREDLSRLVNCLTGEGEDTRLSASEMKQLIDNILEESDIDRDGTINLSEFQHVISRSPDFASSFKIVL
Chain of 3',5'-cyclic-AMP phosphodiesterase 4B (Homo sapiens) (Q07343 whole entry, looked up): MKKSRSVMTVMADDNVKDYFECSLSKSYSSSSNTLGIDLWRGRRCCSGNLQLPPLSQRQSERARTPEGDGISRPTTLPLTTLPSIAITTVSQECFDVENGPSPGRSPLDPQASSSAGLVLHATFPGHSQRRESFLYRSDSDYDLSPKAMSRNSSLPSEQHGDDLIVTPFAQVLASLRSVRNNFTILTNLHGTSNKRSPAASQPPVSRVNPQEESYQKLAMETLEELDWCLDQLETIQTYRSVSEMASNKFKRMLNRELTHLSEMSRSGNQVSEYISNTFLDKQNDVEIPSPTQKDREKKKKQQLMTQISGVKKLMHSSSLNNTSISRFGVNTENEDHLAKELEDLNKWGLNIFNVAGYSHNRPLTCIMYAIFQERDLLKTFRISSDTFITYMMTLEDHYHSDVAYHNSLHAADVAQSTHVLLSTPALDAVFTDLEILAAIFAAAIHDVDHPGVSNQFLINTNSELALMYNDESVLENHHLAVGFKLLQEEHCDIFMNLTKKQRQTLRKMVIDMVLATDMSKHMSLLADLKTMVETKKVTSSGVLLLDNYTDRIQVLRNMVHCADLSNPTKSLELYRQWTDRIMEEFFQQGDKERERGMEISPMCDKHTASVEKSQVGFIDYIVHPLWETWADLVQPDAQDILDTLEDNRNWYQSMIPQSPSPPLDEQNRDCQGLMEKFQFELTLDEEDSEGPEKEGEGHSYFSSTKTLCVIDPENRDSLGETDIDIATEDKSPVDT
Chain of Alpha-galactosidase (Coffea arabica) (Q42656 whole entry, looked up): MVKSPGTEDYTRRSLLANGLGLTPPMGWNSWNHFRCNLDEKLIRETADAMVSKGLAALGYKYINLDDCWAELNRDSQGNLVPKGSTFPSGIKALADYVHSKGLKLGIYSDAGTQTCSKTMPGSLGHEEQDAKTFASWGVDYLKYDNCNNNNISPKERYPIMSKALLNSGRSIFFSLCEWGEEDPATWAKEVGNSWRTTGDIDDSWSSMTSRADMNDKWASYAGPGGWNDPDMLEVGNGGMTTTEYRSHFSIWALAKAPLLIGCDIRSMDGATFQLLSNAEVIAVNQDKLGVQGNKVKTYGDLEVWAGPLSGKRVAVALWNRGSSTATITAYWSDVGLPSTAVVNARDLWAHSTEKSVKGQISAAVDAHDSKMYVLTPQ
Chain of Muscarinic acetylcholine receptor M1 (Rattus norvegicus) (P08482 whole entry, looked up): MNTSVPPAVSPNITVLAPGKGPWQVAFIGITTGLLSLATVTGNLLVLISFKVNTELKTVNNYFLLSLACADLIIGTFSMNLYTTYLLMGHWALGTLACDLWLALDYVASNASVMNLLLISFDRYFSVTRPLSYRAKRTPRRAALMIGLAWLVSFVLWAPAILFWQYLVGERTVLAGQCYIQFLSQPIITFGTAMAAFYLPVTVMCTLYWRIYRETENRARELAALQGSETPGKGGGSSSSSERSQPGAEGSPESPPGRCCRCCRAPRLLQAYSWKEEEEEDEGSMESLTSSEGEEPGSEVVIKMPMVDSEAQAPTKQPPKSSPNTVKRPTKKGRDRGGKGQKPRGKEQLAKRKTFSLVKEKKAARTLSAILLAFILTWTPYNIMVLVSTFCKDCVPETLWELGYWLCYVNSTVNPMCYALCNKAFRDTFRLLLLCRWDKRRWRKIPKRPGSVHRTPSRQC
Chain of Pyruvate kinase PKM (Homo sapiens) (P14618 whole entry, looked up): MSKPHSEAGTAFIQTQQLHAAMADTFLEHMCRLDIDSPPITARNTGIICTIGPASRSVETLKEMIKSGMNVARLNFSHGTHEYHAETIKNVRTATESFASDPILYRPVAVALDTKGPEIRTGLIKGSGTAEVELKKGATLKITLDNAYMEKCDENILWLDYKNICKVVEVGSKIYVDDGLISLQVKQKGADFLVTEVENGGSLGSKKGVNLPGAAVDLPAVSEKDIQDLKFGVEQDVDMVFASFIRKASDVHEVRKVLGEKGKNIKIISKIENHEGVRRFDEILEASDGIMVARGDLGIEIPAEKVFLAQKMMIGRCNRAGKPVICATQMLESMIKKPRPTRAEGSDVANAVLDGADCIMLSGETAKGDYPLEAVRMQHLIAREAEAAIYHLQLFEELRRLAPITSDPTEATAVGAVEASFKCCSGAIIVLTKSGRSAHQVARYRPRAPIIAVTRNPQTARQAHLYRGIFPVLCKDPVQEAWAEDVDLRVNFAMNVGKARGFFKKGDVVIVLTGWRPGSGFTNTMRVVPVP
Chain of Guanine nucleotide-binding protein G(i) subunit alpha-1 (Homo sapiens) (P63096 whole entry, looked up): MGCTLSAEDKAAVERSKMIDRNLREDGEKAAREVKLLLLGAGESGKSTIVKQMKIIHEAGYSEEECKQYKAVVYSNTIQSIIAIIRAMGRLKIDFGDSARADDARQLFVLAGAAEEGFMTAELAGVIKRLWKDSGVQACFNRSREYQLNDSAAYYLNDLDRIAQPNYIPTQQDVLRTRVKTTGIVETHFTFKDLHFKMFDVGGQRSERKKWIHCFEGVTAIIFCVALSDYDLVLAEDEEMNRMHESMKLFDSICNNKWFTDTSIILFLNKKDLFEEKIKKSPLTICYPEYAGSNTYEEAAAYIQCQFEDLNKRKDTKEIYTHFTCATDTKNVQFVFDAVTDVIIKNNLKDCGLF
Chain of Cytochrome P450 1A2 (Homo sapiens) (P05177 whole entry, looked up): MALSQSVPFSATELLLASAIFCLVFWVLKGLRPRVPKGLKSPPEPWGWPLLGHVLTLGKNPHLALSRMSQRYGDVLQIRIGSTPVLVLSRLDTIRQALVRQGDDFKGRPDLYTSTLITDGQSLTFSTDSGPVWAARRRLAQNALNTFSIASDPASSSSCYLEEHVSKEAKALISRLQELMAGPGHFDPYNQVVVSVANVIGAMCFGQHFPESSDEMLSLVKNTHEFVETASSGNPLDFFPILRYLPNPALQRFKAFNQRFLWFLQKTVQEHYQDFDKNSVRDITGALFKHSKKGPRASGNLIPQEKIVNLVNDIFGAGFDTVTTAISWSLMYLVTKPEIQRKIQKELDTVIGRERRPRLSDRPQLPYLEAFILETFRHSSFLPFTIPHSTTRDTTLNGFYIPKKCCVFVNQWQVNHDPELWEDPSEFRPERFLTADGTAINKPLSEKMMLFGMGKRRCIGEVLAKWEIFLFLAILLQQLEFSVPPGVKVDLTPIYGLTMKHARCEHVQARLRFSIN
Chain of Alpha-galactosidase A (Homo sapiens) (P06280 whole entry, looked up): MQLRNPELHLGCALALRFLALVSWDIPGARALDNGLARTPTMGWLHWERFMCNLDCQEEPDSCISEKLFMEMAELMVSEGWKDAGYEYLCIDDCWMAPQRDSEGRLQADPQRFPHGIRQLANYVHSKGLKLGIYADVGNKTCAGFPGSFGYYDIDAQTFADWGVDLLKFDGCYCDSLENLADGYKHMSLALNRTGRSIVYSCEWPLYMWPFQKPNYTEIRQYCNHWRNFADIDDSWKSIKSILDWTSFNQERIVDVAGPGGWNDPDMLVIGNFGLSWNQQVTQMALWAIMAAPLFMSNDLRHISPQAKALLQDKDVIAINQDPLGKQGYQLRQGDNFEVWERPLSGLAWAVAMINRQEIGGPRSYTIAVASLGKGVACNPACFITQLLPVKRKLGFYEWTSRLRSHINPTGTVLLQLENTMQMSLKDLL

Take `COc1ccc(NC(=O)N2CCCC3(CCN(C(=O)Oc4ccccc4)CC3)C2)cc1`: the result in test [1], in [2], in test [4] and in [7] was inactive. Besides, the Potency in test [3] was > 46 µM (inactive). Further, the Potency entry in test [5], in test [6] and in test [8] was “inactive” in each case.
For the compound `c1ccc(N2CCCC3(CCNCC3)C2)nc1`, the outcome in [1], in test [2], in test [4] and in test [7] was inactive. The Potency in test [9] was 25.1 µM (active); in [3] it was > 46 µM (inactive). Further, the activity change, negative = inhibition in test [10] (at 7.69 µM (top of the series)) is -27% (inactive); in [11] (at 57.5 µM (top of the series)) it was 3.94% (inactive). The Potency result in [6] is “inactive”. Besides, the figures for the max response in [11] (measured here: cell count channel max response), in [11] (measured here: lipid channel max response) and in test [12] were 2.21%, 8.95% and -3.57% (inactive), respectively.
Take `COc1ccc(/C=C/C(=O)N2CC3C[C@@H](C2)Cn2c3cccc2=O)cc1OC`: the result in [13] was inactive.
Take `N#Cc1ccc(NC(=O)Nc2nnc(-c3ccncc3)s2)cc1C(F)(F)F`: the result in test [14] was inactive.
The same measure, in the same setting: for `CCOc1ccc(CCNC(=O)c2cc3ccncc3n2Cc2cccc(C)c2)cc1OCC` the value was “inactive”; for `Cn1c(-c2ccccc2)c(P(=S)(c2ccccc2)c2ccccc2)c2ccccc21`, “inactive”; for `CCOc1ccc(CCNC(=O)c2cc3ccccc3n2Cc2cccc(C)c2)cc1OCC`, “inactive”.
Still for that read-out and setting: to `Cc1cccc(C)c1OP(=O)(OCc1c(-c2ccccc2)no[n+]1[O-])Oc1c(C)cccc1C` belongs “inactive”; to `CCOc1ccc(CCNC(=O)c2cc3ccncc3n2Cc2cccc(C)n2)cc1OCC`, “inactive”.
For `CC1(C)C2C[C@@H](O)[C@]3(C)C(CC[C@@]4(C)[C@H](c5ccoc5)C[C@H]5O[C@]543)[C@@]2(C)[C@@H](O)C[C@H]1O` (stereo not given in full), the result in [13] was inactive.
With `N#C/C(=C\c1ccc(O)c(O)c1)C(N)=S`, the activity change, negative = inhibition in [10] (at 38 µM (top of the series)) was -11.5% (inactive). The Potency in [15] is > 46 µM (inactive); in test [3], > 46 µM (inactive); in test [17], 5.62 µM (active); in test [8] it was 10 µM (active). Moreover, the call in [4], in test [16], in test [18], in test [21], in [22] and in test [23] was inactive. The outcome in test [24] and in test [25] was inactive. Moreover, the Potency result in [5], in test [6], in test [19] and in test [20] was “inactive” each time.

Values taken from PubChem BioAssay (NCATS).
